The list is not random: actives were taken first. Their share in the collection is about 2.9%.
GPR32 ag: qHTS for Agonists of Human Resolvin D1 Receptor DRV1; CHO-K1 GPR32 beta-arrestin PathHunter luminescence, 90 min; zero percent set by DMSO-only wells; activation, % at 76.9 µM; 2.5% of 48,000 active; AID 1346428, 2018;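 active means activation of at least 60% and not above a set upper limit, about 1 call in 100 departs from these limits; inconclusive means activation of 40% to 60%, or above that upper limit; inactive means activation under 40%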; further: 0% is about no effect
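Agonism was scored by beta-Gal fragment complementation (chemiluminescent read, 1 h detection at ambient temperature) reporting beta-arrestin binding to GPR32 in engineered CHO-K1 cells. Compound treatment lasted 90 min at 37 C, normalized to a DMSO basal control.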
SKOV3 invasion: Primary qHTS assay for Inhibitors of ovarian cancer metastasis using an organotypic tumor microenvironment (TME) model; SKOV3ip1-GFP adhesion/invasion on 3D omental model, fluorescence; Potency, µM (top dose mostly 45.8 µM), for inactives: at the top dose activity change, negative = inhibition, usual class: inhibitors; 0.1% of 46,000 active;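 further: potency means the concentration at half of the fitted maximal effect; plate controls were DMSO wells for no effect and tomatine positive control wells for full effect; nearly all actives have a fitted effect of over 65% in size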
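Adhesion/invasion was scored as fixed GFP-labeled SKOV3ip1 cell counts (488/509 nm), normalized to DMSO and tomatine controls. Cancer cells in serum-free medium, with four compound doses (0.36-46 umol/L), sat 2 hr at RT then 16 hr at 37 C on a 48 hr fibroblast/mesothelial/ECM culture.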
FH mod: Identification of activators of human fumarate hydratase by quantitative high-throughput screening; Fumarate hydratase, mitochondrial (Homo sapiens), P07954; FH coupled MDH/diaphorase resazurin fluorescence, 15 min; Potency, µM (highest dose often 79.9 µM), for the others: at the top dose activity change, negative = inhibition, most hits filed as inhibitors; 0.22% of 54,000 active; further: potency means the concentration at half of the fitted maximal effect; on the % scale 0 is the no-effect control and ±100 the full control effect; the screen sought activators but most active calls are inhibition curves; nearly all actives have a fitted effect of over 45% in size
GALC G270D up: A Novel Cell-Based Assay to Identify Small Molecules for B -Galactocerebrosidase. P54803. 145M-Twi-hGALC-G270D cells (Twitcher mouse brain line with human GALC G270D), HMU-beta-Gal fluorescence, 48 h. Potency, µM (series often up to 57.5 µM), hits mostly activators. 0.1% of 45,000 active. AID 1159614, 2016; further: potency means the concentration at half of the fitted maximal effect; 0% is about no effect; nearly all actives have a fitted effect of over 65% in size
Target sequence (P54803 whole entry G286D): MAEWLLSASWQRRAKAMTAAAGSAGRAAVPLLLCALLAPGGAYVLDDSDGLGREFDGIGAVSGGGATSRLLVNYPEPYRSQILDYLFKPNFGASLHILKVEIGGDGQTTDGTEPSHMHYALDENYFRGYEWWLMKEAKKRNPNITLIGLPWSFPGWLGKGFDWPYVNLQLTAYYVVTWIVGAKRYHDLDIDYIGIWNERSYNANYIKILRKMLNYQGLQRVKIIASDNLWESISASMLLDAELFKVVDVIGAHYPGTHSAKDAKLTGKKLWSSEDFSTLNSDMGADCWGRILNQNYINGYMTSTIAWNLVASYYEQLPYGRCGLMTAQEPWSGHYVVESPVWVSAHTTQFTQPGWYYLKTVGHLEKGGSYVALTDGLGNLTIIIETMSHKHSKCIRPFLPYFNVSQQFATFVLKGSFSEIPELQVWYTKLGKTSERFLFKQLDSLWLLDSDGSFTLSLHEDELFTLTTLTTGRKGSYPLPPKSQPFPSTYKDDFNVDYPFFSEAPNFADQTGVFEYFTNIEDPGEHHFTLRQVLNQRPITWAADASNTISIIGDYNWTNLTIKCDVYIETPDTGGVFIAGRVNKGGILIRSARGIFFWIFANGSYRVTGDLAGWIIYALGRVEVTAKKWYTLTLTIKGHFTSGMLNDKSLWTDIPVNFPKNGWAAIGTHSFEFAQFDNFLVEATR
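Brain-derived Twitcher mouse 145M-Twi cells stably expressing human GALC-G270D or wild-type GALC, treated live, then residual GALC activity read by fluorescence of HMU-b-Gal substrate (0.1 mM final) in citrate-phosphate buffer pH 5.2 with sodium taurocholate. Signal increase indicates enhancement.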
Numbers without * were called inactive; i = inactive; ? = inconclusive; . = not tested or not shown; [ ] = remark or other dose. Unless noted, the call rests on the fitted dose curve; in most records, active means well fitted curve in the direction sought with a large enough effect; inconclusive means small, poorly fitted or top-dose-only effect, or another doubt; inactive means no such curve, though single readings can be large; an effect the other way counts as inactive or inconclusive.

SMILES	GPR32 ag	SKOV3 invasion	FH mod	GALC G270D up
Cc1cc(NC(=O)CCc2nc3cccnc3n2-c2ccccc2)ccc1Br	65.8*	-9.1%	-10.3%	i
CCn1c(=O)sc2cc(NS(=O)(=O)c3ccc(C)cc3)ccc21	60.6*	-4.1%	-12.6%	i
N#CCC(C1CCCC1)n1cc(-c2ncnc3[nH]ccc23)cn1 (configuration not stated)	.	.	-23.0%	.
CCOC(=O)c1noc2ncn(CC(=O)Nc3cccc(Cl)c3)c(=O)c12	14.1	12.5%	-0.7%	i
CC(=O)O[C@@H]1C2=C(O)C(=O)[C@](C)(OC(C)=O)C(=O)C2=CO[C@@]12O[C@@H](C)CC[C@H]2OC(C)=O	.	.	2.1%[53.3 µM]	.
COc1ccccc1N1CCN(CC(O)COc2cc(C)cc(C)c2)CC1 (configuration not stated)	34.0	-2.4%	-10.3%	i
Oc1cccc(C(Nc2ccccn2)c2ccc3cccnc3c2O)c1Cl (configuration not stated)	81.0*	-3.6%	.	.
O=C(Nc1nc2ccc(F)cc2s1)c1nc(S(=O)(=O)Cc2ccccc2F)ncc1Cl	105.3*	?	-3.2%	i
COc1ccccc1C(=O)NCCc1csc(-c2ccc(C(F)(F)F)cc2)n1	12.0	4.3%	?	i
COc1ccc(-c2nc(CNC(=O)Nc3ccccc3)c(C)o2)c(OC)c1	64.7*	-8.2%	4.3%	i
COCCCn1c(SCc2ccccc2F)nc2c(sc3ccccc32)c1=O	1.7	-8.8%	-28.9%	31.6µM*
O=C(CC1N=C2c3ccccc3N=C(SCc3ccc(Cl)cc3)N2C1=O)NCCc1ccccc1 (configuration not stated)	73.8*	-2.2%	?	i
Cc1cc(C)cc(NC(=O)Cn2nnc(C(=O)Nc3cc(C)cc(C)c3)c2N)c1	83.6*	?	-17.3%	i
CC(=O)C1=CCC2C3CCC4CC(O[C@@H]5O[C@H](CO)[C@@H](O[C@@H]6O[C@@H](C)[C@H](O)[C@@H](O)[C@H]6O)[C@H](O)[C@H]5O[C@@H]5O[C@H](CO)[C@@H](O)[C@H](O)[C@H]5O)CCC4(C)C3CCC12C (some centres not stated)	.	.	0.5%[20.6 µM]	.
Cc1ccc(N(CC(=O)Nc2ccc(C)c(F)c2)S(=O)(=O)c2c(C)n[nH]c2C)cc1	102.3*	-0.1%	-20.2%	i
Cc1oc(-c2cccc(Cl)c2)nc1CN1CCCC(C(=O)NCc2ccc(F)cc2)C1 (configuration not stated)	70.5*	17.2%	-12.8%	i
COc1cc(CC2COC(c3ccc(OC4OC(CO)C(O)C(O)C4O)c(OC)c3)C2CO)ccc1O (configuration not stated)	.	.	-0.7%[53.3 µM]	.
CCc1ccc(NC(=O)CN2C(=O)CCSc3ccccc32)cc1	63.1*	9.3%	1.6%	i
CC(=O)OCc1cc(=O)n2nc(C3CCCCC3)sc2n1	14.8	-10.3%	-10.3%	i
O=C1c2ccccc2-[n+]2ccc3c([nH]c4ccccc43)c21	.	2.35µM*	6.85µM*	.
Cc1ccc(C)c(Nc2nn3c(=O)c4ccc(C(=O)NCc5ccccc5)cc4nc3s2)c1	63.1*	i	2.0%	i
CC(C)=CCc1ccc(Oc2c(O)cc(C)cc2CO)c(C(=O)O)c1O	.	.	-1.1%[53.3 µM]	.
Cc1oc(-c2ccc(Cl)cc2)nc1CN1CCCC(C(=O)NCc2ccccc2)C1 (configuration not stated)	106.4*	-12.8%	-12.9%	i
CC(C)N(CCCCOCC(=O)NS(C)(=O)=O)c1cnc(-c2ccccc2)c(-c2ccccc2)n1	.	.	-8.4%	.
COc1ccc(NC(=O)c2nc(S(=O)(=O)Cc3ccc(C)cc3)ncc2Cl)cc1	-26.6	?	-12.2%	i
SMILES	GPR32 ag	SKOV3 invasion	FH mod	GALC G270D up
C=C1C(=O)O[C@@H]2/C=C(\CO)CC/C=C(/C=O)C[C@H](O)[C@@H]12	.	.	-2.2%	.
CC(=O)c1ccc(NS(=O)(=O)c2ccc3[nH]c4c(c3c2)CCCCCC4)cc1	72.7*	i	?	i
CCOC(=O)c1ccc(NC(=O)c2cc3cc(C)ccc3n2C)cc1	72.4*	2.0%	-3.2%	i
CCOC(=O)C(CCc1ccccc1)NC(C)C(=O)N1C(=O)N(C)CC1C(=O)O (configuration not stated)	.	.	-0.8%	.
CC(C)(C)c1ccc(-c2nc3c(N4CCN(Cc5ccc6nccnc6c5)CC4)cccc3[nH]2)cc1	.	.	-17.5%	.
COC(=O)c1cc(OC)c(O[C@@H]2O[C@@H](C)[C@H](O)[C@@H](O)[C@H]2O)c(OC)c1	.	.	0.3%[53.3 µM]	.
COc1ccccc1-c1cc(C(F)(F)F)nc(S(=O)(=O)CCCC(=O)Nc2cc(OC)c(OC)c(OC)c2)n1	80.5*	-0.3%	0.4%	i
COc1ccc(C(=O)NCCc2csc(-c3ccc(Cl)cc3)n2)cc1	86.6*	i	?	i
COc1ccccc1C(=O)Nc1cc2c(cc1N1CCOCC1)n(C)c(=O)n2C	-5.2	2.5%	.	.
CC1CCc2c(sc(NC(=O)c3ccc(Cl)cc3Cl)c2C#N)C1 (configuration not stated)	106.0*	6.8%	-8.4%	i
CC(=O)c1ccc(NC(=O)C2CCC(CNS(=O)(=O)c3cccs3)CC2)cc1 (configuration not stated)	107.7*	-0.2%	-22.5%	i
Cc1ccc(NC(=O)Nc2ccc3snnc3c2)cc1C	65.6*	-6.1%	-2.8%	i
COc1cccc(C2=CC(c3ccccc3F)n3ncc(C(=O)Nc4ccc(F)cc4)c3N2)c1 (configuration not stated)	70.5*	?	-26.2%	i
CCC(=O)N1CCc2cc(S(=O)(=O)CCC(=O)Nc3ccc(Cl)c(C(F)(F)F)c3)ccc21	88.1*	i	0.8%	i
CCOC(=O)c1ccc(NC(=O)Nc2ccc3snnc3c2)cc1	18.5	i	6.6%	i
Cc1nc(N2CCCC2)ncc1C(=O)Nc1ccc(OC(F)(F)F)cc1	39.4	-15.9%	-6.7%	i
CC(=O)N1c2ccc(S(=O)(=O)NCC3CCC(C(=O)Nc4ccc(F)cc4)CC3)cc2CC1C (configuration not stated)	68.0*	-2.6%	5.9%	i
CN1C[C@H](C(=O)N[C@]2(C)O[C@@]3(O)[C@@H]4CCCN4C(=O)[C@H](Cc4ccccc4)N3C2=O)C[C@@H]2c3cccc4[nH]cc(c34)C[C@H]21	-18.0	.	-16.5%[53.3 µM]	i
CCCCOc1ccc(CC/C=C2\SC(=O)N(CCN)C2=O)cc1	.	.	3.2%	.
CCc1ccccc1Nc1cc(C(=O)NCCCN(C)C2CCCCC2)c2ccccc2n1	78.5*	-12.5%	-1.1%	i
Cc1csc2c(N[C@@H](C)CN3CCN(S(=O)(=O)c4ccc(Cl)c(Cl)c4)CC3)ncnc12	.	.	-10.5%	.
